39 molecules from the supplement of paper PMC3842684 can be followed below.

The subject of the experiment is P. falciparum NF54-pfs16-GFP early (I-III) stage gametocytes. Put plainly: relative % inhibition of viable gametocyte number; higher = more gametocytocidal. The settings on record: 5 µM; stage: early (I-III) gametocyte; incubation 72 h. The gist of the method:
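Viable gametocytes were counted by confocal imaging as elongated GFP objects carrying MitoTracker Red signal above a cut-off, after 72 h of compound exposure (5 or 0.5 µM) at 37°C in 5% CO2 and 5% O2 and overnight staining. The NF54 pfs16-GFP gametocytes had been magnet-isolated at early (I/IIa, day 2) or late (day 8) stage and plated at 10% parasitaemia, 0.1% haematocrit in 384-well poly-D-lysine imaging plates. Relative inhibition was normalised to vehicle and positive-control wells within each plate.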
For `CCN1CCN(c2cc(C)c3cc(NC(=O)c4ccc(OC)c(OC)c4)ccc3n2)CC1`, the relative % inhibition worked out at 14.1%.
The figure for `CN1CCN(c2ncnc3c2[nH]c2ccc(Cl)cc23)CC1` is 20.1%; for `CCOc1ccc(-c2nc(NC(=O)c3cccc(S(C)(=O)=O)c3)sc2C)cc1` it is 15.4%.
In the case of `CCOc1ccc(-c2nonc2NC(=O)c2cccc(C)c2)cc1OCC`, the relative % inhibition is 94.4%.
The figure for `CCOC(=O)C1=C(C)N=c2sc(=Cc3ccccc3O)c(=O)n2C1c1ccc(OC)c2ccccc12` (centres undefined) is 86.4%.
As for `CCCOCc1cc(CN2CCN(c3cccc(Cl)c3)CC2)c(O)c2ncccc12`, the relative % inhibition was determined as 91.3%.
Turning to `COc1ccc(-n2ccnc2SCC(=O)Nc2cc(C)ccc2C)c(OC)c1`, the relative % inhibition is -5.2%.
The result for `CCN(CC)c1cc(C)c2cc(NC(=O)c3cccc(OC)c3)ccc2n1` reads 16.1%; that for `COc1ccc2nc(C)cc(Nc3cccc(O)c3)c2c1`, 3.08%.
`Oc1ccc(Cl)cc1CNc1nc2ccccc2[nH]1`: the relative % inhibition was determined as 37.3%.
As for `O=C(NNc1cc(N2CCCC2)nc(N2CCCC2)n1)c1ccccc1`, the relative % inhibition was -5.49%.
In the case of `O=C(Nc1nc(-c2ccccn2)cs1)c1ccccc1Br`, the relative % inhibition is 93.2%.
Take `Cc1[nH]c(-c2ccc(F)cc2)cc1C(=O)NC1CCN(Cc2ccccc2)CC1`: the relative % inhibition is 75.3%.
The figure for `CCCN(CCC)CC(O)COc1ccccc1C(=O)Nc1ccccc1` (centres undefined) is 101%.
The figure for `O=C(Nc1ccc(-c2nc3cc4ccccc4cc3[nH]2)cc1)c1cccc(Br)c1` is 34.5%; for `Brc1ccc(Nc2nc3ccccc3nc2Nc2ccc(Br)cc2)cc1` it is 103%; for `COCCN(C(=O)Cc1cccs1)C(C(=O)NCc1ccc(OC)cc1)c1ccc(C(C)C)cc1` (centres undefined) it is 5.52%.
Regarding `COc1ccc(C2c3ccc4ccccc4c3Oc3ncn(CCCN(C)C)c(=N)c32)cc1` (centres undefined), the relative % inhibition is -22.6%.
The figure for `CCN(CC)CCNc1ncnc2c1[nH]c1ccc(Br)cc12` is 61.4%; for `O=C(CCl)NCCOc1ccc(Cl)cc1Cl` it is 9.39%.
Take `COc1cc(-c2nc(-c3ccccc3)c(-c3ccccc3)[nH]2)cc(OC)c1O`: the relative % inhibition turned out to be 29.3%.
The result for `OC(Cn1nnc2ccccc21)Cn1c2ccc(Br)cc2c2cc(Br)ccc21` (centres undefined) reads 83.6%.
For the molecule `CCc1c(C)c(=N)c2ccccc2n1C`, the relative % inhibition stood at 8.52%.
As to `O=C(Nc1cccc(-c2nc3ccccc3[nH]2)c1)c1cccc(NC(=O)c2ccco2)c1`, the relative % inhibition was 20.8%.
For `COc1cccc(O)c1CN1CCC2(CCCN(Cc3ccc(F)cc3)C2)C1` (centres undefined), the relative % inhibition stood at 80.5%.
`O=C1CC(O)(C(F)(F)C(F)(F)F)Oc2ccccc21` (centres undefined): the relative % inhibition was 0.745%.
Take `OCCNc1nc(Nc2ccc(Cl)c(Cl)c2)nc2ccccc12`: the relative % inhibition was -11%.
The result for `CCOc1cc(Br)c(C(C)NC(=O)c2cccc(OC)c2)cc1OCC` (centres undefined) reads 46.2%.
For `COc1cccc(NC(=O)[C@H](C(C)C)n2c(=O)[nH]c3ccccc3c2=O)c1`, the relative % inhibition was 97.8%.
The figure for `Oc1ccccc1CN1CCN(C(c2ccccc2)c2ccccc2)CC1` is 98.5%.
As for `COc1cc2c3cc1Oc1c(OC)c(OC)cc4c1C(Cc1ccc(O)c(c1)Oc1ccc(cc1)CC3N(C)CC2)N(C)CC4` (centres undefined), the relative % inhibition was found to be 73.4%.
The result for `COc1ccc(C(=O)C2CC2c2ccc(Cl)cc2)cc1` (centres undefined) reads 79.1%.
The figure for `CC(C)CNC(=O)c1c(N)n(CCc2ccccc2F)c2nc3ccccc3nc12` is 3.8%; for `O=C(Nc1cccc(C(F)(F)F)c1)c1cc(Cl)ccc1O` it is 104%.
The figure for `CCOc1ccc(C2N(C)c3ccccc3N2C)cc1` is 15.9%.
With `COc1ccc(-c2cc(=O)oc3c4c(ccc23)OCN(Cc2ccc(F)cc2)C4)cc1`, the relative % inhibition came to 73.2%.
The figure for `OC(CNC1CCCC1)Cn1c2ccccc2c2ccccc21` (centres undefined) is 91.7%; for `O=C(NCC1Cc2cccc(-c3ccncc3)c2O1)c1csc2c1CCCC2` (centres undefined) it is 6.48%; for `CCOc1cc2c(cc1OCC)C(c1cc(C)c(O)c(C)c1)NCC2` (centres undefined) it is 102%.
